Assay results taken from PMC7862700, “An all-to-all approach to the identification of sequence-specific readers for epigenetic DNA modifications on cytosine”.

Legend:
Test in all cases: DAPPL (digital affinity profiling via proximity ligation, sequencing); 10 mM Tris-HCl pH 7.5, 50 mM NaCl, 1 mM DTT, 4% glycerol, room temperature, 30 min; GST-TFs on glutathione beads, 16-mer random dsDNA library, 0.1% formaldehyde crosslink after washing; high values mean tight binding
FLI1 = molecular target: T1, FLI1 (Homo sapiens, UniProt Q01543 1-452); conditions: protein: recombinant; tags: N-terminal GST; dsDNA, one strand shown
T1 sequence: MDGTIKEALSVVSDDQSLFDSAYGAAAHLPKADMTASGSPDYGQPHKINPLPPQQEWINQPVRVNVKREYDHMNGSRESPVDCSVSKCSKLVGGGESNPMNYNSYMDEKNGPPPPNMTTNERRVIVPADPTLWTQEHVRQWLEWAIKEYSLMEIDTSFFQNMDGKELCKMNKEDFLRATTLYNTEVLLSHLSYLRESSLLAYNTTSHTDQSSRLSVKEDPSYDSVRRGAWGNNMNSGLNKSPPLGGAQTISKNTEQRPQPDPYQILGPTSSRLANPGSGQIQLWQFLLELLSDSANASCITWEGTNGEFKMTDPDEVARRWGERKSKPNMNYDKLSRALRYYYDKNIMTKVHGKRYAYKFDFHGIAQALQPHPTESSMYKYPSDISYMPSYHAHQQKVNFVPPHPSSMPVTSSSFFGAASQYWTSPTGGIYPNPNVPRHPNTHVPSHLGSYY
How it was run: (§1)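 GST fusions of human transcription factors were expressed in yeast and captured with glutathione beads. Once given DNA barcodes and pooled alongside a tag-only sample, they were incubated for 30 min at room temperature with 200 nmole of a random double-stranded 16-mer DNA library in Tris/NaCl/DTT/glycerol buffer, then washed, crosslinked (0.1% formaldehyde), proximity-ligated, PCR-amplified and sequenced on an Illumina NextSeq500. The binding signal of each hexamer is its read frequency for a factor divided by its frequency for the tag-only sample.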

ELK1 = molecular target: T2, ELK1 (Homo sapiens, UniProt P19419 1-428); conditions: protein: recombinant; tags: N-terminal GST; dsDNA, one strand shown
T2 sequence: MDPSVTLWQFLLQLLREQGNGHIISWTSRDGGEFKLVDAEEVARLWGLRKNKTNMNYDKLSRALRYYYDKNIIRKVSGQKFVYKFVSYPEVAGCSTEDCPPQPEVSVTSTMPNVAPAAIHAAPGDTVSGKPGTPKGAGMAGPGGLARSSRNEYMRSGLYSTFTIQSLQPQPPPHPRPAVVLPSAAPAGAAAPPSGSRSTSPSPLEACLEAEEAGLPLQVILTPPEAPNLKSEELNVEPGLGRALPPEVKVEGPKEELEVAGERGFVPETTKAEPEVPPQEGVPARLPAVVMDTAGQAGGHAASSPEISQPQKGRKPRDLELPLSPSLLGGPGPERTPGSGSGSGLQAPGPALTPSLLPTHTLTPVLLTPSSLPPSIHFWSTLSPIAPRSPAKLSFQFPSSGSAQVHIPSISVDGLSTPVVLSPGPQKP
How it was run: as §1

GABPA = molecular target: T3, GABPA (Homo sapiens, UniProt Q06546 1-454); conditions: protein: recombinant; tags: N-terminal GST; dsDNA, one strand shown
T3 sequence: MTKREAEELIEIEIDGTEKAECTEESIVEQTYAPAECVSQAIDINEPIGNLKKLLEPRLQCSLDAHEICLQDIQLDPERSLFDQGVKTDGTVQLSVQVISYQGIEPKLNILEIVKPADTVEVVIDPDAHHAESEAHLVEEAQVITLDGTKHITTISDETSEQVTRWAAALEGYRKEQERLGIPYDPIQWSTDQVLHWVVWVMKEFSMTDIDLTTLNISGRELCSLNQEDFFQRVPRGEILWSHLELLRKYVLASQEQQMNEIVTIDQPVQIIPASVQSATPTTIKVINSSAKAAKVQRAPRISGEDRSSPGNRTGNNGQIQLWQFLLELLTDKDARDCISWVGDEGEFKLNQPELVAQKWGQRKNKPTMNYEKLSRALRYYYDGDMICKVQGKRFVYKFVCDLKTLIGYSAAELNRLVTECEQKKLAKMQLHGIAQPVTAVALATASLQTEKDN
How it was run: as §1

ERG = molecular target: T4, ERG (Homo sapiens, UniProt P11308 1-479); conditions: protein: recombinant; tags: N-terminal GST; dsDNA, one strand shown
T4 sequence: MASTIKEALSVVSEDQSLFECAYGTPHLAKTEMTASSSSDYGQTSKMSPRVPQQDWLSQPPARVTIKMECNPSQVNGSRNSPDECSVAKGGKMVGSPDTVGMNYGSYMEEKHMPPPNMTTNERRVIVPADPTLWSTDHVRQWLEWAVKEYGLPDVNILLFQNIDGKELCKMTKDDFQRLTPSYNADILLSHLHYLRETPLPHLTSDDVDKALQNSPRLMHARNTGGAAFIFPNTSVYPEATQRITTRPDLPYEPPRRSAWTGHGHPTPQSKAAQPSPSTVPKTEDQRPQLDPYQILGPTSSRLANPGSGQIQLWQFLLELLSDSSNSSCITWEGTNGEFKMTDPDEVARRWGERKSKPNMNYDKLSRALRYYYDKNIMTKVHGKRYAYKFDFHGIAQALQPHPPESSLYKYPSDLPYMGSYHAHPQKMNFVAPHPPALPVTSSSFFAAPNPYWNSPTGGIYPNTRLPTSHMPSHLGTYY
How it was run: as §1

ELF1 = ELF1 (Homo sapiens, UniProt P32519 1-619); conditions: protein: recombinant; tags: N-terminal GST; dsDNA, one strand shown
How it was run: as §1

EHF = molecular target: T5, EHF (Homo sapiens, UniProt Q9NZC4 1-300); conditions: protein: recombinant; tags: N-terminal GST; dsDNA, one strand shown
T5 sequence: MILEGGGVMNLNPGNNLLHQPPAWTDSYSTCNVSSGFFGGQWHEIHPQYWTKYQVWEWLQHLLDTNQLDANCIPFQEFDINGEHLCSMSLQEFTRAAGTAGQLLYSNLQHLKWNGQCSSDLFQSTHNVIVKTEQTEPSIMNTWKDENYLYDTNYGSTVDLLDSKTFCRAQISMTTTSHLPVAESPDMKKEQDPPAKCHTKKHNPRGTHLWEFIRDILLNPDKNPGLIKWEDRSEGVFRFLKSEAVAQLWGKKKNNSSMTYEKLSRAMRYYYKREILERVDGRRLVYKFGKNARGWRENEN
How it was run: as §1

SPI1 = SPI1 (Homo sapiens, UniProt P17947 1-270); conditions: protein: recombinant; tags: N-terminal GST; dsDNA, one strand shown
How it was run: as §1

SPIB = SPIB (Homo sapiens, UniProt Q01892 1-262); conditions: protein: recombinant; tags: N-terminal GST; dsDNA, one strand shown
How it was run: as §1

ELK3 = molecular target: T6, ELK3 (Homo sapiens, UniProt P41970 1-407); conditions: protein: recombinant; tags: N-terminal GST; dsDNA, one strand shown
T6 sequence: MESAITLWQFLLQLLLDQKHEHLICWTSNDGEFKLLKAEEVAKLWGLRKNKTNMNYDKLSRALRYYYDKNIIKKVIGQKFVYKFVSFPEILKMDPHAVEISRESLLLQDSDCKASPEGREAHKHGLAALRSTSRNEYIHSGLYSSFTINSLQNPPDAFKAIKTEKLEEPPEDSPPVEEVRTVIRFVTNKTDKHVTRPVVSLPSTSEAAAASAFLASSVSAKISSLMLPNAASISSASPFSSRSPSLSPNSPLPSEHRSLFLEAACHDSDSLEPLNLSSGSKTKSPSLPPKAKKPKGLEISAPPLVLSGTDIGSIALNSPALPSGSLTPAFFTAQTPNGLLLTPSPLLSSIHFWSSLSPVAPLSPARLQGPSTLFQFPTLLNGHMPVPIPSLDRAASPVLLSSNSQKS
How it was run: as §1

FEV = molecular target: T7, FEV (Homo sapiens, UniProt Q99581 1-238); conditions: protein: recombinant; tags: N-terminal GST; dsDNA, one strand shown
T7 sequence: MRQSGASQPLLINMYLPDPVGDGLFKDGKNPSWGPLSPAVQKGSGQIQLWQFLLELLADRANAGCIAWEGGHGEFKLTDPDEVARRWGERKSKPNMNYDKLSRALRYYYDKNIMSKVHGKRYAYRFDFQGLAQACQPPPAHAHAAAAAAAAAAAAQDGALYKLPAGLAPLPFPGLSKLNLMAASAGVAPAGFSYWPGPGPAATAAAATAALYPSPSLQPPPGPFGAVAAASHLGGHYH
How it was run: as §1

ETV5 = ETV5 (Homo sapiens, UniProt P41161 1-510); conditions: protein: recombinant; tags: N-terminal GST; dsDNA, one strand shown
How it was run: as §1

HSF1 = HSF1 (Homo sapiens, UniProt Q00613 1-529); conditions: protein: recombinant; tags: N-terminal GST; chain copies: 3; dsDNA, one strand shown
How it was run: as §1

SPIC = molecular target: T8, SPIC (Homo sapiens, UniProt Q8N5J4 1-248); conditions: protein: recombinant; tags: N-terminal GST; dsDNA, one strand shown
T8 sequence: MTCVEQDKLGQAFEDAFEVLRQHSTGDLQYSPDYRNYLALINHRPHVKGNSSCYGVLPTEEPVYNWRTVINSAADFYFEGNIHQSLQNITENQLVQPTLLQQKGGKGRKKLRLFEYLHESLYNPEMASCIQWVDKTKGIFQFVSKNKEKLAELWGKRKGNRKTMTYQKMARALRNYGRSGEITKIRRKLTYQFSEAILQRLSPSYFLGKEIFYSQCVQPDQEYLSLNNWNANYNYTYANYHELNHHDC
How it was run: as §1

ELF4 = ELF4 (Homo sapiens, UniProt Q99607 1-663); conditions: protein: recombinant; tags: N-terminal GST; dsDNA, one strand shown
How it was run: as §1

ELK4 = molecular target: T9, ELK4 (Homo sapiens, UniProt P28324-2 1-405); conditions: protein: recombinant; tags: N-terminal GST; dsDNA, one strand shown
T9 sequence: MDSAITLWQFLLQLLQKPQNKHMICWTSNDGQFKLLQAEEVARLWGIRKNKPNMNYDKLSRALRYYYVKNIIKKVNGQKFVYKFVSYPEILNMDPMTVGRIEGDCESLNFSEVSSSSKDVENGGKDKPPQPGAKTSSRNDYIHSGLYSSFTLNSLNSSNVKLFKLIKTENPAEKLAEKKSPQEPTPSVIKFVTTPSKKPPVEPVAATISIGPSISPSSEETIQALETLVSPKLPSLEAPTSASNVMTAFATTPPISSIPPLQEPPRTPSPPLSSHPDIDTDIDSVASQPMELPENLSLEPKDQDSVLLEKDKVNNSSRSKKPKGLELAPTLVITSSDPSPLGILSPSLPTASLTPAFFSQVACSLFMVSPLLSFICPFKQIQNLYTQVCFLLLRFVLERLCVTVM
How it was run: as §1

ETV2 = molecular target: T10, ETV2 (Homo sapiens, UniProt O00321 1-342); conditions: protein: recombinant; tags: N-terminal GST; dsDNA, one strand shown
T10 sequence: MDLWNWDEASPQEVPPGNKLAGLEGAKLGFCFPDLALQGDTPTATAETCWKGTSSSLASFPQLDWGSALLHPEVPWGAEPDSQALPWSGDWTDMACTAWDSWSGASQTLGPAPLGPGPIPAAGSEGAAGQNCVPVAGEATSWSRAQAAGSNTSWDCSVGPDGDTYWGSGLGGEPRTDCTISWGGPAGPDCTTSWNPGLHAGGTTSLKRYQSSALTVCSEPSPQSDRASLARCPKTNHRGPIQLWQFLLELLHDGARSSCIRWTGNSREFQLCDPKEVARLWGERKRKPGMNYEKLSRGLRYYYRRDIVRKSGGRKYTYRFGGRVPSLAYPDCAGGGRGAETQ
How it was run: as §1

ELF3 = molecular target: T11, ELF3 (Homo sapiens, UniProt P78545 1-371); conditions: protein: recombinant; tags: N-terminal GST; dsDNA, one strand shown
T11 sequence: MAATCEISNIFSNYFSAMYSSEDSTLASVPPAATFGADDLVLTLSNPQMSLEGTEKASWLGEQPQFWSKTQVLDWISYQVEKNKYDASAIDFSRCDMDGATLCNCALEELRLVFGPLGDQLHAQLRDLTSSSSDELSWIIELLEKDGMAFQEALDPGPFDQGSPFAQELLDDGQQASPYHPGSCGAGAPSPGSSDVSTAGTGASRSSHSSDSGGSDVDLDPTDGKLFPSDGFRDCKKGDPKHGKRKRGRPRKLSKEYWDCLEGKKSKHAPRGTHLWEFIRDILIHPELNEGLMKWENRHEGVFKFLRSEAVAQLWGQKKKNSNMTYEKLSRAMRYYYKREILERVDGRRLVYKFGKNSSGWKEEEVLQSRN
How it was run: as §1

CRX = CRX (Homo sapiens, UniProt O43186 1-299); conditions: protein: recombinant; tags: N-terminal GST; dsDNA, one strand shown
How it was run: as §1

ETV1 = ETV1 (Homo sapiens, UniProt P50549 1-477); conditions: protein: recombinant; tags: N-terminal GST; dsDNA, one strand shown
How it was run: as §1

Sequence of ETV1 (P50549 whole entry): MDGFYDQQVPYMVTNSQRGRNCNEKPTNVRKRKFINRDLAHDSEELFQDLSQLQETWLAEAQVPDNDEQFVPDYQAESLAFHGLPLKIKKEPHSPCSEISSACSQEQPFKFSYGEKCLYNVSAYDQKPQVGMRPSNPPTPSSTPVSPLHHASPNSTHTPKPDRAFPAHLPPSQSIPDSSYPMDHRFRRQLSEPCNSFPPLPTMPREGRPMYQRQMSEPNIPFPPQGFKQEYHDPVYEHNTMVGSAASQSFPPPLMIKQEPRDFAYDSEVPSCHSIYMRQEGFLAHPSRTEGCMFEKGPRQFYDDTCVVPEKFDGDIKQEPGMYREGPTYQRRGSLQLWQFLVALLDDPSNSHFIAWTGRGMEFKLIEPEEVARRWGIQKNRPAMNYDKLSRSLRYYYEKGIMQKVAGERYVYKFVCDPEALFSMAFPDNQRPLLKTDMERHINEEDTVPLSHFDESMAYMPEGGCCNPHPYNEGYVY
Sequence of ELF1 (P32519 whole entry): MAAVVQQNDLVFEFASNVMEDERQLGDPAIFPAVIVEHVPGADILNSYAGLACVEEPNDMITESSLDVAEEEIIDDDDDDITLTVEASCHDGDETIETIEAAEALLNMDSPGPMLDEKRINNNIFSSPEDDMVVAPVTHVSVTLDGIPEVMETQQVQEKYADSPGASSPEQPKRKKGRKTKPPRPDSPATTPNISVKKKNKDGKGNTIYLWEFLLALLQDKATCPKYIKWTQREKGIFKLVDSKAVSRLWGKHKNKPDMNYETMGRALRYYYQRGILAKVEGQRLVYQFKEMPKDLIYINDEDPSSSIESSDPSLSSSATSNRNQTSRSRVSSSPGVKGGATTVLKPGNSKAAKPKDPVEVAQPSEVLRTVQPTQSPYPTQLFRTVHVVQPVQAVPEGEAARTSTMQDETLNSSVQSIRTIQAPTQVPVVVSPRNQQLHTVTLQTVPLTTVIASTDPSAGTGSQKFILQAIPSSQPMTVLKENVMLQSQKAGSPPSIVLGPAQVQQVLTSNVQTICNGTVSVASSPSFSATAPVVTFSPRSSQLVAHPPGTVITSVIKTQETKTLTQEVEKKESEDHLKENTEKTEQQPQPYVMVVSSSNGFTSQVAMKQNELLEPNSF
Sequence of HSF1 (Q00613 whole entry): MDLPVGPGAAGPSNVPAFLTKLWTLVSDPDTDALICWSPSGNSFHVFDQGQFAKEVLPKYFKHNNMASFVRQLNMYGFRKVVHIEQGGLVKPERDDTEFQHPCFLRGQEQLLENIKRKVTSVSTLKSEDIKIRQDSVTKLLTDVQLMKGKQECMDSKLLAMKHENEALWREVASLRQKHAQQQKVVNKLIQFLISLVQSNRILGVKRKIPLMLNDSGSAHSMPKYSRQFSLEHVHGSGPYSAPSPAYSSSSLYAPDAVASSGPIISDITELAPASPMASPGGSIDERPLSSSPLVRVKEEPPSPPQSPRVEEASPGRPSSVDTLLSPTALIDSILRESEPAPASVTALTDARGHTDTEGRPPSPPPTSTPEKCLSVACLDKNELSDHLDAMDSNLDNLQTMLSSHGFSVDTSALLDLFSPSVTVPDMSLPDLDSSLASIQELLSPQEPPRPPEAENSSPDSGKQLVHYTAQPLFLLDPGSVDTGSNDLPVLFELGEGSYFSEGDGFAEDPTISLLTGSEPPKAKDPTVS
Sequence of ETV5 (P41161 whole entry): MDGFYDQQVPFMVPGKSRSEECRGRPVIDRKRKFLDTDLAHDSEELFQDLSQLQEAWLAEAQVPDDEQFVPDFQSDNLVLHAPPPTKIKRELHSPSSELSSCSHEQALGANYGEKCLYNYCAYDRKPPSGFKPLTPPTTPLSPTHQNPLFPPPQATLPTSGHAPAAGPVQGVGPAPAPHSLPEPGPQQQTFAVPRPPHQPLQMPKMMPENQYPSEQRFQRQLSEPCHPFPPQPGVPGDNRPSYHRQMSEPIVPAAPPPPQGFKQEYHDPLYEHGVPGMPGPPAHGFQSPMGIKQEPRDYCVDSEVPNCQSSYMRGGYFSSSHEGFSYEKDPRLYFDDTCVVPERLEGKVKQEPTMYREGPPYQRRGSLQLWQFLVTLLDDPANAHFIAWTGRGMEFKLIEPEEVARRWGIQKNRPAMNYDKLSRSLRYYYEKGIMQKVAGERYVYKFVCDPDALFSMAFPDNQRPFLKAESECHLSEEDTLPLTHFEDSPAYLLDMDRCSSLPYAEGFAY
Sequence of CRX (O43186 whole entry): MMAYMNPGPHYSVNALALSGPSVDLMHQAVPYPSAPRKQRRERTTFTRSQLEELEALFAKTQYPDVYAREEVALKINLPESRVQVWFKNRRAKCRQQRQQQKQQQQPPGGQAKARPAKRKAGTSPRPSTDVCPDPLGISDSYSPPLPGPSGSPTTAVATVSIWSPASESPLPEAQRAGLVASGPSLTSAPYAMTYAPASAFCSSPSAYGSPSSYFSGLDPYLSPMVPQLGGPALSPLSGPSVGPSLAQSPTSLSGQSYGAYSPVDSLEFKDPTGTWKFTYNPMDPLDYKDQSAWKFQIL
Sequence of SPIB (Q01892 whole entry): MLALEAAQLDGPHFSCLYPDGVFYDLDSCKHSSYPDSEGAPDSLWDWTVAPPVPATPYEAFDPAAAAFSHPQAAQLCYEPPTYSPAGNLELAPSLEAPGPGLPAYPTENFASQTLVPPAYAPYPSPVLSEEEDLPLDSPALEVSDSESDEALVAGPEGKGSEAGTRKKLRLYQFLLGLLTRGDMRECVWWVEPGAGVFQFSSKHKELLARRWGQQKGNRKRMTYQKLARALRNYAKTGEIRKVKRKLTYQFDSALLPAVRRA
Sequence of ELF4 (Q99607 whole entry): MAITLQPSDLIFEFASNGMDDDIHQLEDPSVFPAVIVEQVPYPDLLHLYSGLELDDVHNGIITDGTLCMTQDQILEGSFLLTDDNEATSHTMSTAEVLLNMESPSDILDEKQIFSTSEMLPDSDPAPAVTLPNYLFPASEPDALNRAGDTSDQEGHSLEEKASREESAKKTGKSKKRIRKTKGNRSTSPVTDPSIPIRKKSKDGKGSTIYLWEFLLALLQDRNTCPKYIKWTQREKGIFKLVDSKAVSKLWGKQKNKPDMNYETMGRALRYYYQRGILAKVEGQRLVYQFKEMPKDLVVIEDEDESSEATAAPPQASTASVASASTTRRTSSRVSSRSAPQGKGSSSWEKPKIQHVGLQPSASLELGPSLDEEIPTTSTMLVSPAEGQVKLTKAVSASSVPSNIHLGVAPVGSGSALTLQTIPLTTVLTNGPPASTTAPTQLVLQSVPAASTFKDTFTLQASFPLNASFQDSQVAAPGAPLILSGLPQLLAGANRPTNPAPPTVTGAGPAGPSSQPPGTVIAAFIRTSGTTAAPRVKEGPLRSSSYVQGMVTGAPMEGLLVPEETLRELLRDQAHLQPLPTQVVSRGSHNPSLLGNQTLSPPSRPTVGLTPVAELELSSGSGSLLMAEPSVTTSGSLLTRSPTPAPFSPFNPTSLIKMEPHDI

Sequence: TTCACG
- binding signal (FLI1): 1.48 fold enrichment (6-mer frequency, TF over GST control)
- binding signal (ELK1): 1.44 fold enrichment (6-mer frequency, TF over GST control)
- binding signal (GABPA): 1.41 fold enrichment (6-mer frequency, TF over GST control)
- binding signal (ERG): 1.37 fold enrichment (6-mer frequency, TF over GST control)
- binding signal (ELF1): 1.38 fold enrichment (6-mer frequency, TF over GST control)
- binding signal (EHF): 1.29 fold enrichment (6-mer frequency, TF over GST control)
- binding signal (SPI1): 1.3 fold enrichment (6-mer frequency, TF over GST control)
- binding signal (SPIB): 1.31 fold enrichment (6-mer frequency, TF over GST control)
- binding signal (ELK3): 1.42 fold enrichment (6-mer frequency, TF over GST control)
- binding signal (FEV): 1.28 fold enrichment (6-mer frequency, TF over GST control)
- binding signal (ETV5): 1.34 fold enrichment (6-mer frequency, TF over GST control)
- binding signal (HSF1): 1.51 fold enrichment (6-mer frequency, TF over GST control)
- binding signal (SPIC): 1.45 fold enrichment (6-mer frequency, TF over GST control)
- binding signal (ELF4): 1.46 fold enrichment (6-mer frequency, TF over GST control)
- binding signal (ELK4): 1.55 fold enrichment (6-mer frequency, TF over GST control)
- binding signal (ETV2): 1.34 fold enrichment (6-mer frequency, TF over GST control)
- binding signal (ELF3): 1.41 fold enrichment (6-mer frequency, TF over GST control)
- binding signal (CRX): 1.26 fold enrichment (6-mer frequency, TF over GST control)
- binding signal (ETV1): 1.32 fold enrichment (6-mer frequency, TF over GST control)
